The sample as a whole holds a higher share of hits than the screen did.
Pf apPOL block = Pf-apPOL DNA polymerase inhibition | inhibition, % at 10 µM | actives 0.25% (n = 210,000) | Recombinant Pf-apPOL, molecular beacon fluorescence, 1.5 h
mHTT-CaM PPI inh = disrupts binding of mutant huntingtin to calmodulin. AlphaScreen His-mHTT/GST-CaM binding, luminescence. inhibition, % at 15 µM. actives 3.6% (n = 190,000);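 note: 0% = both proteins with DMSO and 100% = one protein alone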
* = called active by the depositor. Cut-off read from the data, not from the text of the source: active = inhibition above about 50%; inactive = the rest.

`CN(Cc1c(F)cccc1Cl)C(=O)CSc1nnc(Cn2ccc(=O)[nH]c2=O)o1` gave Pf apPOL block 1 and mHTT-CaM PPI inh -8.
`C=CCn1cnc2c(-c3cccc(F)c3)csc2c1=O` gave Pf apPOL block -2 and mHTT-CaM PPI inh -27.
`Cc1ccc(-n2nc3ccc(NC(=O)c4ccc5c(c4)OCCO5)cc3n2)cc1Cl` gave Pf apPOL block 4 and mHTT-CaM PPI inh 13.
Screening CC1CCN(C(=O)c2ccc3c(c2)CC(=O)N3Cc2ccc(F)cc2)CC1 returned Pf apPOL block -6 and mHTT-CaM PPI inh 15.
CCc1ccc(C2=CC(c3ccc(OC)c(OC)c3)n3ncnc3N2)cc1 (stereo not given) was read as Pf apPOL block -11 and mHTT-CaM PPI inh 41.
For Cc1ccc(C2CC(=O)c3cnc(NCc4ccccc4)nc3C2)cc1 (stereo not given) the results were Pf apPOL block 4 and mHTT-CaM PPI inh -1.
`COc1cccc(NC(=O)c2ccc([N+](=O)[O-])c(C)c2)c1` gave Pf apPOL block -3 and mHTT-CaM PPI inh -1.
`c1ccc(-c2csc(Nc3ncccn3)n2)cc1` gave Pf apPOL block -4 and mHTT-CaM PPI inh -5.
For CCCn1cnnc1C1CCCCN1C(=O)CCc1ccccc1OC (stereo not given) the results were Pf apPOL block -1 and mHTT-CaM PPI inh 4.
O=C(CC(c1ccccc1)c1ccccc1)Oc1coc(CSc2ncccn2)cc1=O was read as Pf apPOL block -1 and mHTT-CaM PPI inh 99*.
For CCCCNC(=O)CC1N=C2c3ccccc3N=C(SCc3ccc([N+](=O)[O-])cc3)N2C1=O (stereo not given) the results were Pf apPOL block -2 and mHTT-CaM PPI inh 53*.
O=C(NCCCN1CCOCC1)c1cc2n(n1)CCCN(Cc1ccc(Cl)cc1)C2=O was read as Pf apPOL block 0 and mHTT-CaM PPI inh 1.
CC(C)CCC(=O)N1CCCN(C2CCN(Cc3ccccc3)C2=O)CC1 (stereo not given) was read as Pf apPOL block 6 and mHTT-CaM PPI inh 21.
CCN1c2cc(C)ccc2-n2cccc2C12CCN(C(=O)NCc1cccc(OC)c1)CC2 was read as Pf apPOL block 2 and mHTT-CaM PPI inh 34.
For COc1ccc(OC)c(C=C2Oc3c(ccc4c3CN(Cc3ccccn3)CO4)C2=O)c1 the results were Pf apPOL block 47 and mHTT-CaM PPI inh 100*.
Screening C[n+]1c(/C=C/Nc2ccccc2)sc2ccccc21 returned mHTT-CaM PPI inh -5.
Cc1ccc([N+](=O)[O-])c2c3c([nH]c12)C(=O)CCC3 was read as Pf apPOL block 83* and mHTT-CaM PPI inh 12.
Screening COc1ccc(NC(=O)C2CCN(c3ncnc4c3nc3n4CCCCC3)CC2)cc1 returned Pf apPOL block -2 and mHTT-CaM PPI inh 5.
Screening COc1cc(C=Nc2c(-c3ccc(O)c(OC)c3)nc3ccccn23)ccc1O returned Pf apPOL block 7 and mHTT-CaM PPI inh 60*.
`CCOCCCNC(=O)C1(C)CCC(=O)N1c1cc(Cl)c(OC)cc1OC` (stereo not given) gave Pf apPOL block -4 and mHTT-CaM PPI inh 0.
For Cc1noc(-c2nn(C)c3c2CN(C(=O)c2ccc(C(F)(F)F)cc2)CC3)n1 the results were Pf apPOL block 1 and mHTT-CaM PPI inh -8.
For O=C(Nc1cc(Cl)ccc1Cl)c1cccc(S(=O)(=O)N2CCCCC2)c1 the results were Pf apPOL block -9 and mHTT-CaM PPI inh -11.
Screening CCc1noc(COC2CCCN(C(=O)COc3cccc(C)c3)C2)n1 (stereo not given) returned Pf apPOL block -9 and mHTT-CaM PPI inh -13.
`COc1ccc(-c2cc(-c3ccccc3)nc(NN)n2)cc1OC` gave Pf apPOL block 0 and mHTT-CaM PPI inh 63*.
For Cc1cc(C(=O)N2CCC(c3nnc(-c4ccc(F)cc4)o3)CC2)c(C)o1 the results were Pf apPOL block -5 and mHTT-CaM PPI inh 100*.
Screening O=c1[nH]c2ccc(Cl)cc2c(-c2ccccc2)c1[N+](=O)[O-] returned Pf apPOL block -2 and mHTT-CaM PPI inh 17.
For Cc1cc(OCC(=O)N2CCOCC2)cc(C)c1Br the results were Pf apPOL block -2 and mHTT-CaM PPI inh 0.
For CCOC(=O)CC[C@@H]1CC[C@]2(CCCN(Cc3cccc4ccccc34)C2)O1 the results were Pf apPOL block -4 and mHTT-CaM PPI inh -7.
`Cc1ccc([N+](=O)[O-])c2c1NC(c1ccc(Br)cc1)C1CC=CC21` (stereo not given) gave Pf apPOL block 4 and mHTT-CaM PPI inh 97*.
For CCn1c(-c2cc(NC(=O)C3CC3)n[nH]2)cc2c(OC)cccc21 the results were Pf apPOL block -5 and mHTT-CaM PPI inh 50*.
`O=C(O)c1ccc(Cl)c(N2C(=O)C3CCCCC3C2=O)c1` (stereo not given) gave Pf apPOL block 2 and mHTT-CaM PPI inh -10.
For O=C(O)c1ccc2c(c1)C1C=CCC1C(c1ccccc1[N+](=O)[O-])N2 (stereo not given) the results were Pf apPOL block -19 and mHTT-CaM PPI inh 53*.
For CCC(C(=O)N1CCC(COc2ccc(C(=O)N3CCCC3)cc2)CC1)c1ccccc1 (stereo not given) the results were Pf apPOL block 2 and mHTT-CaM PPI inh 13.
CN1C(=O)C2(NN=C(c3ccccc3)S2)c2cc(Br)ccc21 (stereo not given) was read as Pf apPOL block -3 and mHTT-CaM PPI inh 100*.
`O=[N+]([O-])c1ccccc1C=Nc1ccc2nc(-c3ccccc3)[nH]c2c1` gave Pf apPOL block -10 and mHTT-CaM PPI inh 32.
COC(=O)c1ccc(NC(=O)C(=O)NCCc2c[nH]c3ccccc23)cc1 was read as Pf apPOL block -3 and mHTT-CaM PPI inh 11.
`CCc1ccc(O)c(N=Cc2cc(C)ccc2O)c1` gave Pf apPOL block 0 and mHTT-CaM PPI inh 27.
Screening COc1cccc(CN2CCc3c(cc(C(=O)Nc4cc(OC)cc(OC)c4)n3C)C2)c1 returned Pf apPOL block -2 and mHTT-CaM PPI inh 62*.
`O=C1CSC(c2ccccc2[N+](=O)[O-])N1c1ccc(F)cc1F` (stereo not given) gave Pf apPOL block -3 and mHTT-CaM PPI inh 5.
For O=C(CN1CCc2ccccc2C1C(=O)N1CCCC1)N1CCC(Cc2ccccc2)CC1 (stereo not given) the results were Pf apPOL block -9 and mHTT-CaM PPI inh 68*.
`CCOC(=O)c1c(Nc2ccccc2F)sc(C(=O)c2ccc(Cl)cc2)c1N` gave Pf apPOL block -1.
`COc1ccc(CNC(=O)C2CN(S(=O)(=O)c3cccnc3)CC23CCCCC3)cc1` (stereo not given) gave Pf apPOL block -3 and mHTT-CaM PPI inh 3.
Screening CCC(CO)NCC(O)Cn1c2c(c3cc(C)ccc31)CCCC2 (stereo not given) returned Pf apPOL block -8 and mHTT-CaM PPI inh 54*.
`O=C(Cc1ccccc1F)Nc1cc(-c2ccccn2)no1` gave Pf apPOL block -3 and mHTT-CaM PPI inh -5.
`CC(=O)NC(c1ccco1)c1cc(Cl)c2cccnc2c1O` (stereo not given) gave Pf apPOL block -4 and mHTT-CaM PPI inh 100*.
Screening Cc1ccc(-c2nc(C(=O)NC3CCCC3)cs2)n1C returned Pf apPOL block 0 and mHTT-CaM PPI inh 42.
Screening COc1cc(N2Cc3ccccc3C2)ccc1/C=C(\C#N)C(=O)NCc1ccco1 returned Pf apPOL block -2 and mHTT-CaM PPI inh 18.
COc1ccc(-c2nnc(N3CCC(C(=O)NCc4ccc(F)cc4Cl)CC3)o2)cc1 was read as Pf apPOL block -2 and mHTT-CaM PPI inh -4.

Compound activity (PubChem BioAssay)
